These results are taken from the supplement of paper PMC6555819.

Common to all, as to test: PBM binding z-score (relative to random genomic background probes); higher = stronger binding; sequences stand for … in GC…GCGATTGACAGCGTAGAATGAAGG
In experiment [1] the test system is FXR:RXRa (NR concentration 270 nM, RXRa partner concentration 90 nM). Summed up: (§1)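 The probes on custom Agilent 4×180K protein-binding microarrays were double-stranded, with 34-nt variable regions bearing direct-repeat seeds, single-nucleotide variants, half-site ablations and random human genomic background sequences. Incubation lasted 1 h with ligand-free nuclear receptor dimers in PBS pH 7.4, 2% milk, 0.02% Triton X-100, 1 mM DTT, 0.2 mg/mL BSA and 0.4 mg/ml salmon testes DNA. Antibodies against each partner (one per run) detected bound dimers, and fluorescence scans were regression-normalized. Binding z-scores take the random background probes as reference.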

Experiment [2] relates to LXRa:RXRa (NR concentration 270 nM, RXRa partner concentration 90 nM). The gist of the method:
as §1

Experiment [3] has as its system LXRa homodimer (NR concentration 270 nM). The gist of the method:
as §1

Experiment [4] deals with LXRb:RXRa (NR concentration 270 nM, RXRa partner concentration 90 nM). Summed up: as §1
Experiment [5] concerns LXRb homodimer (NR concentration 270 nM). Summed up:
as §1

Experiment [6] concerns PPARa:RXRa (NR concentration 270 nM, RXRa partner concentration 90 nM). The gist of the method:
as §1

The subject of experiment [7] is PPARg:RXRa (NR concentration 180 nM, RXRa partner concentration 90 nM). The gist of the method:
as §1

The test system of experiment [8] is PPARg:RXRa 270nM:90nM, anti-RXR (NR concentration 270 nM, RXRa partner concentration 90 nM). Summed up: as §1
Experiment [9] deals with PPARg:RXRa 30nM:10nM, anti-RXR (NR concentration 30 nM, RXRa partner concentration 10 nM). The gist of the method:
as §1

For experiment [10], the system named is PPARg:RXRa 90nM:30nM, anti-RXR (NR concentration 90 nM, RXRa partner concentration 30 nM). Summed up: as §1
In experiment [11] the test system is PPARg:RXRa DBDmut IVT, anti-RXR (DBD mutation: RXRa K156A/R161A, NR concentration 270 nM, RXRa partner concentration 90 nM). The gist of the method:
as §1

Experiment [12] concerns PPARg:RXRa IVT, anti-PPARg (NR concentration 270 nM, RXRa partner concentration 90 nM). The gist of the method: as §1
The subject of experiment [13] is PPARg DBDmut:RXRa IVT, anti-PPARg (DBD mutation: PPARg1 K132A/R137A, NR concentration 270 nM, RXRa partner concentration 90 nM). Summed up: as §1
The test system of experiment [14] is PPARg DBDmut IVT, anti-PPARg (DBD mutation: PPARg1 K132A/R137A, NR concentration 270 nM). The gist of the method: as §1
Experiment [15] relates to PPARg homodimer (NR concentration 180 nM). Summed up:
as §1

The test system of experiment [16] is PXR:RXRa (NR concentration 270 nM, RXRa partner concentration 90 nM). The gist of the method: as §1
Experiment [17] deals with PXR homodimer (NR concentration 270 nM). The gist of the method: as §1
The subject of experiment [18] is RARa:RXR (NR concentration 270 nM, RXRa partner concentration 90 nM). The gist of the method: as §1
The subject of experiment [19] is RARa homodimer (NR concentration 270 nM). The gist of the method: as §1
The subject of experiment [20] is RARb:RXRa (NR concentration 270 nM, RXRa partner concentration 90 nM). The gist of the method: as §1

Turning to TCGAGTAGGTTAGTCGGGTCATTCAGCCAACATA, the PBM binding z-score was 1.62 in [1]; 1.62 in experiment [2]; 0.312 in [3]; 1.98 in experiment [4]; -0.941 in [5]; 3.14 in experiment [6]. Besides, the PBM binding z-score in experiment [7] was 1.39; in experiment [8] it was 2.4; in [9], 1.36; in experiment [10] it was 1.95; in experiment [11], 2.57; in experiment [12], 3.67. For the same sequence, the PBM binding z-score in experiment [13] is -0.174; in experiment [14], -0.903; in experiment [15], 1.13; in [16], 2.57; in experiment [17] it was 1.01; in experiment [18] it was 2.77. Besides, the PBM binding z-score in experiment [19] was -0.535; in [20] it was 1.79.
Turning to ACTAGTTGGTCAGCTGAGGCCACACACAATTCGG, the PBM binding z-score is 0.531 in [1]; -0.313 in [2]; -0.2 in [3]; -0.129 in experiment [4]; -0.143 in [5]; -0.0104 in experiment [6]. Moreover, the PBM binding z-score was 0.761 in [7]; -0.157 in [8]; -0.382 in experiment [9]; -0.207 in experiment [10]; 0.674 in [11]; 0.964 in experiment [12]. Also, the PBM binding z-score in [13] is 0.862; in experiment [14], 0.728; in experiment [15] it was 0.0249; in experiment [16] it was 1.11; in experiment [17] it was -0.242; in [18], 1. Also, the PBM binding z-score in [19] was -0.472; in experiment [20], 1.13.
Regarding TCGAGTAGGTCAGTCGGGGCATTCAGCCAACATA, the PBM binding z-score is 1.39 in experiment [1]; 1.09 in [2]; -0.271 in experiment [3]; 1.55 in experiment [4]; -0.625 in experiment [5]; 2.56 in experiment [6]. In addition, the PBM binding z-score in [7] amounted to 2.27; in experiment [8], 2.87; in [9] it was 1.39; in [10] it was 2.2; in experiment [11], 4.8; in experiment [12], 4.74. Further, the PBM binding z-score is 0.141 in [13]; -0.71 in [14]; 1.14 in experiment [15]; 1.71 in [16]; 0.855 in experiment [17]; 1.47 in experiment [18]. Moreover, the values for the PBM binding z-score in [19] and in experiment [20] were -0.53 and 3.03, respectively.
On to TCTGCTAGGTCAACGATGGTCCGCTAATCTGCTA, for which the PBM binding z-score in experiment [1] is 2.99; in experiment [2] it was 2.08; in [3], -0.377; in [4] it was 1.02; in experiment [5], -0.262; in experiment [6] it was 3. Besides, the PBM binding z-score in experiment [7] was found to be 2.07; in experiment [8], 2.75; in experiment [9], 1.9; in [10], 2.22; in [11], 4.07; in experiment [12], 4. The PBM binding z-score in experiment [13] is -0.429; in [14], 0.0666; in experiment [15], 0.694; in experiment [16], 0.998; in experiment [17], -0.847; in experiment [18], 1.91. For the same sequence, the PBM binding z-score in experiment [19] is -0.449; in experiment [20], 3.91.
As for TAGCCTCGGTCATGCGGGCCAGTATAGTGTCGGC, the PBM binding z-score in experiment [1] was 0.522; in [2], 0.28; in [3], -0.0554; in [4], -0.734; in [5], -0.472; in experiment [6] it was -0.0733. In addition, the PBM binding z-score in experiment [7] is -0.325; in experiment [8] it was -0.494; in experiment [9] it was -0.587; in experiment [10], -0.372; in experiment [11], -0.364; in experiment [12], 0.336. The PBM binding z-score in experiment [13] is -0.318; in experiment [14], -0.413; in [15] it was -0.406; in experiment [16], -0.524; in [17] it was -0.81; in experiment [18], -0.296. Further, the PBM binding z-score in [19] was -0.888; in experiment [20], 2.36.
TCGAGTACGTTAGTCGGGGCATTCAGCCAACATA: the PBM binding z-score in experiment [1] is -0.454; in experiment [2], -0.474; in [3], -0.665; in [4], 0.0371; in experiment [5], -1.12; in [6], 0.167. In addition, the PBM binding z-score was -0.163 in experiment [7]; 0.223 in experiment [8]; 0.88 in experiment [9]; 0.775 in experiment [10]; 0.607 in experiment [11]; -0.44 in experiment [12]. Besides, the PBM binding z-score in [13] is -0.411; in experiment [14] it was -0.712; in experiment [15], -0.34; in experiment [16], -0.0967; in experiment [17] it was -0.478; in experiment [18], -0.134. In addition, the results for the PBM binding z-score in [19] and in experiment [20] were -0.667 and 0.019, respectively.
GGAACGGGGGCAAAGTTGATAGCATCTGTCGACG: the PBM binding z-score in experiment [1] was 3.75; in experiment [2], 3.32; in experiment [3] it was 0.259; in [4], 4.64; in experiment [5] it was 6.22; in experiment [6] it was 5.56. The PBM binding z-score in [7] stood at 9.31; in [8], 8.52; in [9], 9.53; in experiment [10], 9.94; in experiment [11], 4.07; in [12] it was 6.45. In addition, the PBM binding z-score in experiment [13] turned out to be 10.3; in [14], 11.6; in experiment [15], 2.01; in [16] it was 3.21; in experiment [17] it was 1.78; in [18] it was 3.47. For the same sequence, the PBM binding z-score in experiment [19] came out at 0.888; in experiment [20], 3.27.
